According to PubChem BioAssay (NCI):
Compounds without any hit were thinned out: in the full panel of roughly 83,000, 20% have a hit.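 The endpoint reported here, percent growth, reads 100 for growth as untreated, 0 for no net growth and -100 for all cells dead.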 Unmarked numbers belong to inactive results. Activity calls are given as the source filed them. Rule for the calls: active = growth percent below 10; inactive = the rest.

Legend:
Test in all cases: NCI-60 one-dose screen, 48 h (100 = growth as untreated, 0 = no growth, -100 = all killed)
Conditions in all cases: 10 µM unless noted
NCI-H23 lung = test system: NCI-H23 lung
NCI-H322M lung = test system: NCI-H322M lung
HOP-62 NSCLC = test system: HOP-62 NSCLC
NCI-H460 lung = test system: NCI-H460 lung
HOP-92 NSCLC = test system: HOP-92 NSCLC
NCI-H522 lung = test system: NCI-H522 lung
A549/ATCC NSCLC = test system: A549/ATCC NSCLC
786-0 renal = test system: 786-0 renal
COLO 205 colon = test system: COLO 205 colon

| Structure (SMILES) | growth (NCI-H23 lung) [%] | growth (NCI-H322M lung) [%] | growth (HOP-62 NSCLC) [%] | growth (NCI-H460 lung) | growth (HOP-92 NSCLC) [%] | growth (NCI-H522 lung) | growth (A549/ATCC NSCLC) [%] | growth (786-0 renal) [%] | growth (COLO 205 colon) |
| --- | --- | --- | --- | --- | --- | --- | --- | --- | --- |
| CCOC(=O)c1ccc(Nc2ccnc(SCC(=O)c3ccc(C#N)cc3)n2)cc1 | 79.9 | 90.5 | 63.4 | 90.5% | 105 | 27% | 60.6 | 78.4 | 70.8% |
| CCCC1C(C(=O)OCC)=C(N)Oc2cc(O)ccc21 (centres undefined) | 90.7 | 109 | 76.7 | 93.1% | 74.8 | 77.2% | 101 | 95.1 | 96.3% |
| CC(=O)[C@@H]1CC[C@]2(C(=O)n3ccnc3)CC[C@]3(C)[C@H](CC[C@@H]4[C@@]5(C)Cc6c([nH]c7ccccc67)C(C)(C)[C@@H]5CC[C@]43C)[C@@H]12 | 87.8 |  | 95.7 | 80.9% | 93.9 | 82.9% | 68.2 | 94.4 | 101% |
| COc1ccc(C(O)c2cc3c(N)c(C(=O)Nc4ccccc4)sc3nc2C)cc1 (centres undefined) | 29.7 | 35.4 | 18.8 | 3.3% (active) | 30.3 | -55.9% (active) | 13.4 | 29.3 | -58.9% (active) |
| COc1ccc(Cn2nc(-c3cc(OC)c(OC)c(OC)c3)c3c2CCc2cnoc2-3)cc1OC | 62.4 | 75.9 | 57.2 | 55.1% | 33.3 | 15.2% | 52.2 | 66.5 | 74.4% |
